# Only some compounds are listed: those with a hit (about 3.8% of all), similar ones and a draw of the others.
# PAFAH1B2 FP inh – blocks human PAF acetylhydrolase 1b catalytic subunit 2. P68402. recombinant PAFAH1B2, FP-rhodamine activity probe, fluorescence polarization. inhibition, % at 3.39 µM. 340,000 compounds, 1.2% hits. AID 492953;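 active means inhibition above the mean of all tested compounds plus 3 SD, cut at about 24% in these data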;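 further: 0% = enzyme with DMSO and 100% = wells lacking PAFAH1B2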
# DSG3 Ab inh – human desmoglein-3 autoantibody binding inhibition | P32926 | DSG3-coupled beads, scFv-anti-DSG3-GFP binding, flow cytometry; active compounds read low | binding (percent of control), % at 10 µM | 310,000 compounds, 0.48% hits;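 active means binding more than 3 SD below its plate's average and above zero; inconclusive means below that plate limit but binding exactly zero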;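 further: hits lower antibody fragment binding to DSG3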
# PfM18AAP inh-1 – blocks P. falciparum M18 aspartyl aminopeptidase; inhibition, % at 7.35 µM; 290,000 compounds, 1.2% hits; AID 1822; recombinant PfM18AAP, H-Glu-NHMec fluorogenic cleavage;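 active means inhibition above the campaign mean inhibition over all tested compounds plus 3 SD, cut at about 28% in these data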;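 further: 0% = plate median of test compound wells and 100% = 2 mM ZnCl2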
# pPAFAH FP inh – inhibitors of human plasma PAF acetylhydrolase (pPAFAH); Q13093; recombinant pPAFAH, FP-rhodamine probe fluorescence polarization; inhibition, % at 3.39 µM; 330,000 compounds, 1.5% hits; AID 463082;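 active means inhibition above the mean inhibition across the screen plus 3 SD, cut at about 25% in these data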;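 further: inhibitors block binding of the rhodamine activity-based probe so polarization drops; 0% = enzyme with DMSO and 100% = wells lacking pPAFAH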
# PAFAH1B3 inh – blocks human PAF acetylhydrolase 1B catalytic subunit 3; 340,000 compounds, 0.28% hits; recombinant PAFAH1B3, FP-rhodamine probe, fluorescence polarization; inhibition, % at 3.39 µM; Q15102;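 active means inhibition above the screen-wide average of all tested compounds plus 3 SD, cut at about 25% in these data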;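 further: 0% = enzyme with DMSO only and 100% = wells lacking PAFAH1B3 protein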
# Target sequence (Q15102 whole entry, looked up): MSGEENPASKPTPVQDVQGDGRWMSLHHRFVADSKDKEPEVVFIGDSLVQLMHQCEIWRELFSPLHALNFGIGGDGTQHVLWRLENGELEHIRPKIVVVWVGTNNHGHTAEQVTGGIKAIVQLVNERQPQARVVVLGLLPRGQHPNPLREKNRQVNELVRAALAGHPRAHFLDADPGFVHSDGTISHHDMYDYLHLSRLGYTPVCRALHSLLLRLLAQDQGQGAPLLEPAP
# PAFAH2 FP inh – PAFAH2 (human) inhibition | Q99487 | recombinant PAFAH2, FP-rhodamine activity probe, fluorescence polarization | inhibition, % at 3.39 µM | 340,000 compounds, 0.99% hits;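 active means inhibition above the mean over all tested compounds plus 3 SD, cut at about 30% in these data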;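 further: inhibitors block probe labeling of enzyme so polarization drops; 0% = enzyme with DMSO and 100% = wells lacking PAFAH2 protein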
# PfM18AAP inh-2 – PfM18AAP inhibition, confirmation | shares compounds with PfM18AAP inh-1 | recombinant PfM18AAP, H-Glu-NHMec fluorogenic cleavage | inhibition, % at 7.35 µM | 2,400 compounds, 28% hits | AID 2170;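 active means mean inhibition over replicate wells above the hit cutoff set for the earlier primary screen, cut at about 29% in these data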;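 further: 0% = median of test compound wells and 100% = 2 mM ZnCl2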
# CTSL1 confirm – Cathepsin L (human) inhibition, confirmation. AID 2178. 2,400 tested, under 10 active. inhibition, % at 5.96 µM. shares compounds with PfM18AAP inh-1. purified cathepsin L1, Z-Leu-Arg-MCA fluorescence;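 active means average inhibition across replicates above the hit cutoff set in the earlier primary screen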;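 further: 0% = median of test compound wells and 100% = Z-Phe-Ala-diazomethylketone 1 µM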
# Target sequence (P07711 whole entry, looked up): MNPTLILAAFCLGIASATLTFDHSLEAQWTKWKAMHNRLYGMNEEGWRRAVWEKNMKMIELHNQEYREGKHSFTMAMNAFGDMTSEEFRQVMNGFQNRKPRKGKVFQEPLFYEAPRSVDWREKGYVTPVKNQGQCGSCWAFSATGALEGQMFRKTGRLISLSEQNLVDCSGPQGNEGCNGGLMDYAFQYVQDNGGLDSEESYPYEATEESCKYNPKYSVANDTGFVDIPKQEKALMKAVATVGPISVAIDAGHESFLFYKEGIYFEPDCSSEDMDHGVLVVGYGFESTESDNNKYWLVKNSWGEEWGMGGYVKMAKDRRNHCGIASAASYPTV
# Numbers without * were called inactive; u = inconclusive; x = no result given.
SMILES,PAFAH1B2 FP inh,DSG3 Ab inh,PfM18AAP inh-1,pPAFAH FP inh,PAFAH1B3 inh,PAFAH2 FP inh,PfM18AAP inh-2,CTSL1 confirm
Cc1cc(O)c(/C=N/Nc2ccc(Cl)cc2)c(=O)o1,2,99,-2,3,-2,12,x,x
O=S1(=O)CCOC[C@H](Cc2ccccc2)N1Cc1cccc(Cl)c1,18,102,x,0,2,-3,x,x
O=C(Cc1cc(=O)oc2cc(O)ccc12)N[C@@H](Cc1c[nH]c2ccccc12)C(=O)O,7,103,10,9,9,6,x,x
N#Cc1c(-c2ccc(Cl)cc2)cc(-c2cccs2)nc1SCC(=O)O,15,94,36*,7,12,-1,-2,-2
Cc1cc(C)nc(SCCN(C)C)n1,1,90,1,-2,2,-6,x,x
O=C(NCC1CCCO1)c1ccc2c(c1)N(Cc1ccccc1)C(=O)CS2=O (centres undefined),2,103,42*,1,15,-2,-63,-5
Cc1c(C(c2ccccc2)c2c(C)n(C)n(-c3ccccc3)c2=O)c(=O)n(-c2ccccc2)n1C,3,106,-4,-1,8,-2,x,x
CCOc1cc(C(=O)OCc2ccc([N+](=O)[O-])cc2)ccc1OCC(=O)N1CCOCC1,-5,-15,x,10,-4,17,x,x
COc1cc(/C=N/Nc2nc(C)cc(=O)[nH]2)cc(OC)c1O,2,95,42*,-9,1,5,17,0
CC1Cc2cc(/C(O)=C3/C(=O)C(=O)N(CCN4CCOCC4)C3c3ccc([N+](=O)[O-])cc3)ccc2O1 (centres undefined),2,111,33*,7,4,-1,-22,-10
Oc1ccc(Nc2nc(-c3ccc(O)cc3)cs2)cc1,0,99,8,3,9,-2,x,x
CN1C(=O)C2(NC(=O)c3ccccc3N2C)c2ccccc21 (centres undefined),4,87,12,0,-1,12,x,x
Cc1ccc(S(=O)(=O)NCCC(=O)NCC(=O)Nc2c(C)cccc2C)cc1C,4,104,x,4,6,4,x,x
CCCSc1nc(O)c(C2OC(=O)c3c2ccc(OC)c3OC)c(=O)n1C (centres undefined),0,103,6,-2,0,1,x,x
Nc1c(C(=O)Nn2cnnc2)cc([N+](=O)[O-])cc1[N+](=O)[O-],x,x,63*,-1,x,x,56*,4
O=C(N/N=C/c1coc2ccccc2c1=O)c1cc(O)cc(O)c1,11,98,39*,x,10,7,3,3
CC(=O)Nc1ccc(NC(=O)C(C)OC(=O)CCC2CCCC2)cc1 (centres undefined),2,98,x,4,1,-1,x,x
COc1cccc(NC(=O)c2cc3cccc(OC)c3o/c2=N\O)c1,x,x,51*,-1,x,x,17,-1
N#CC(C#N)c1ccnc2ccccc12,x,101,x,x,x,x,x,x
O=C(NCCc1ccccc1)C1CCC(CNS(=O)(=O)c2ccc(F)cc2)CC1 (centres undefined),4,x,3,8,0,-2,x,x
O=[N+]([O-])c1ccc(Cl)c(-c2ccc(/C=N/c3c(-c4ccco4)nc4ccccn34)o2)c1,3,80,10,11,-5,2,x,x
c1ccc(-c2csc3ncnc(NCCN4CCOCC4)c23)cc1,4,102,21,5,-8,2,x,x
O=C(NCCN1CCOCC1)NC1(C(F)(F)F)Oc2ccc(Cl)cc2O1 (centres undefined),8,101,87*,2,0,-2,89*,-4
O=C(NC1=C(Nc2ccc(Cl)cc2)C(=O)c2ccccc2C1=O)c1ccccc1,7,97,-13,5,15,8,x,x
O=C(NNc1nc2ccccc2s1)c1ccc(F)cc1,1,127,32*,3,5,5,2,0
SMILES,PAFAH1B2 FP inh,DSG3 Ab inh,PfM18AAP inh-1,pPAFAH FP inh,PAFAH1B3 inh,PAFAH2 FP inh,PfM18AAP inh-2,CTSL1 confirm
C/C(=N\N1C(=O)CSC1=S)c1ccc(Br)cc1,11,98,50*,8,0,0,10,5
Oc1ccc(/C=N/n2c(COc3ccccc3)n[nH]c2=S)cc1O,3,94,53*,14,11,-5,20,-8
COc1cc(C(=O)N/N=C(\C)Cn2nc([N+](=O)[O-])cc2C)ccc1O,2,106,-2,2,-3,0,x,x
COc1cc2c(cc1OC)CN(CC(=O)Nc1ccc(C)c(S(=O)(=O)N3CCOCC3)c1)CC2,-1,x,14,6,4,3,x,x
CCn1c(N)c(C(=O)NC)sc1=S,-4,100,50*,-1,-1,-7,37*,-1
Oc1ccc(/C=N/NC(=S)NCCN2CCOCC2)c(O)c1,0,97,52*,0,5,3,27,12
COC(=O)c1cc(C)sc1NC(=O)CN1CCN(C(=O)C2CCCO2)CC1 (centres undefined),0,108,1,7,-3,8,x,x
COc1ccc(C)cc1NC(=O)C1CC1c1ccccc1 (centres undefined),2,102,x,7,10,2,x,x
COc1ccc(/C=C2/SC(=S)N(Cc3ccccc3)C2=O)cc1O,1,86,23,x,9,5,x,x
Cc1ccc(C(=O)NC2CC(C)(C)NC(C)(C)C2)cc1Cl,5,117,0,1,5,5,x,x
CCCCNC(=O)NNc1nc(Cl)cc(C)c1C#N,3,98,54*,-3,7,8,45*,0
Cc1sc2c(c1C)C(=O)NC(c1cccc(O)c1)N2 (centres undefined),x,x,49*,4,x,x,-8,2
S=C(Nc1cc(Cl)ccc1Cl)Nn1cnnc1,x,97,81*,2,x,x,77*,6
CCOc1ccc(NC(=O)Cn2sc3nc(C)cc(C)c3c2=O)cc1,4,80,56*,-3,-2,-5,36*,-8
Cc1[nH]n(-c2ccccc2)c(=O)c1N=Nc1ccc2c(c1)OCCO2,5,96,-16,4,10,13,x,x
CC(C)c1cccc(-c2ccc3c(c2)S(=O)(=O)c2cccc(C(=O)NCc4ccccc4)c2C3=O)c1,0,97,x,-1,-4,-7,x,x
Cc1ccc(Cn2c(=N)n(CC(=O)c3ccccc3)c3ccccc32)cc1,1,111,-6,1,5,7,x,x
Cc1cc(NC(=O)CSCC(=O)N(c2cccc(Cl)c2)C(C(=O)NC2CCCCC2)c2ccc(O)c(O)c2)no1 (centres undefined),3,99,57*,0,2,-10,43*,0
Cc1cc(C)cc(C(=O)n2cnnc2N)c1,5,107,48*,2,3,5,59*,5
COc1ccc(-c2cn(-c3ccccc3)c(=S)[nH]2)cc1OC,7,106,44*,8,-1,-4,11,-5
Cc1nnc(NC(=O)CSc2nnc(-c3ccco3)n2C(C)C)s1,2,x,-7,4,3,5,x,x

# Compound activity: PubChem, several laboratories
